eLon inh = inhibitors of E. coli Lon protease, primary screen, biochemical, fluorescence polarization; purified E. coli Lon protease; inhibition, % at 7.94 µM; 0.42% of 360,000 active; in the data active = inhibition above about 13%, passing the limit was not always enough;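 also: 0% = enzyme with probe and DMSO and 100% = no enzyme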
PAFAH1B2 FP inh = PAFAH1B2 enzyme inhibitors, primary screen, biochemical, fluorescence polarization, human. recombinant PAFAH1B2, FP-rhodamine activity probe. 1.2% of 340,000 active. AID 492953, 2010. inhibition, % at 3.39 µM. Platelet-activating factor acetylhydrolase IB subunit alpha2 (Homo sapiens), P68402;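 active = inhibition above the mean of all tested compounds plus 3 SD, cut at about 24% in these data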;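 also: 0% = enzyme with DMSO and 100% = wells lacking PAFAH1B2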
Rin1-Abl PPI inh = inhibitors of Rin1-Abl protein binding, primary screen, biochemical, TR-FRET | Tyrosine-protein kinase ABL1 (Homo sapiens) + Ras and Rab interactor 1 (Homo sapiens), … | inhibition, % at 7.35 µM | 0.4% of 360,000 active | AID 588664, 2011; in the data active = inhibition above about 5%, passing the limit was not always enough
PAFAH2 FP inh = PAFAH2 enzyme inhibitors, primary screen, biochemical, fluorescence polarization, human. AID 492956, 2010. inhibition, % at 3.39 µM. 0.99% of 340,000 active. recombinant PAFAH2, FP-rhodamine activity probe;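 active = inhibition above the mean over all tested compounds plus 3 SD, cut at about 30% in these data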;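 also: inhibitors block probe labeling of enzyme so polarization drops; 0% = enzyme with DMSO and 100% = wells lacking PAFAH2 protein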
pPAFAH inh = pPAFAH enzyme inhibitors, primary screen, biochemical, fluorescence polarization, human. inhibition, % at 3.39 µM. Platelet-activating factor acetylhydrolase (Homo sapiens), Q13093. AID 463082, 2010. recombinant pPAFAH, FP-rhodamine probe fluorescence polarization. 1.5% of 330,000 active;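 active = inhibition above the mean inhibition across the screen plus 3 SD, cut at about 25% in these data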;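 also: inhibitors block binding of the rhodamine activity-based probe so polarization drops; 0% = enzyme with DMSO and 100% = wells lacking pPAFAH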
PAFAH1B3 FP inh = PAFAH1B3 enzyme inhibitors, primary screen, biochemical, fluorescence polarization, human | recombinant PAFAH1B3, FP-rhodamine probe | inhibition, % at 3.39 µM | 0.28% of 340,000 active;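 active = inhibition above the screen-wide average of all tested compounds plus 3 SD, cut at about 25% in these data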;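 also: 0% = enzyme with DMSO only and 100% = wells lacking PAFAH1B3 protein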
* hit, by the source's call; i = inactive; . = no result shown. Rows were chosen to be rich in hits. Some 3.1% of all compounds tested hit in one or more screens of this group.

SMILES	eLon inh	PAFAH1B2 FP inh	Rin1-Abl PPI inh	PAFAH2 FP inh	pPAFAH inh	PAFAH1B3 FP inh
CC(=O)Nc1ccc(NC(=O)CCn2c(=O)oc3ccccc32)cc1	12	12	1	10	26*	-1
N#CCSc1nc(Nc2ccc3c(c2)OCO3)c2ccccc2n1	-1	8	-1	6	26*	9
COc1ccc2c(c1)OC[C@H]1[C@H]2N2C(=O)CN(Cc3ccccc3)C(=O)[C@@]2(C)[C@H]1c1ccccc1	8	-5	-1	0	.	0
COc1cc(C=O)ccc1OCCSc1ccc(C)cc1	6	35*	0	0	11	5
CCc1cc(/C(Cc2ccc3ccccc3n2)=N\O)c(O)cc1O	-5	24	-1	17	20	41*
COc1cc(C(Nc2ccc(S(=O)(=O)N3CCC(C)CC3)cc2)C(=O)NCC2CCCO2)cc(OC)c1OC (stereo unspecified)	-2	25*	0	-2	6	2
CC(NC(=O)c1cccc(S(=O)(=O)N2CCCCCC2)c1)c1ccccc1 (stereo unspecified)	-4	25*	2	5	5	-3
O=C1C=C(O)c2c(O)cccc2C1=O	.	.	.	.	27*	.
C[C@H](CO)N1C[C@H](C)[C@@H](CN(C)C(=O)Nc2ccc(C(F)(F)F)cc2)Oc2c(NC(=O)CCC(F)(F)F)cccc2C1=O	0	28*	1	-7	1	-2
O=C(O)CC/C(=C\c1ccc(N2CCOCC2)c([N+](=O)[O-])c1)c1nc2ccccc2s1	-1	92*	-3	2	.	0
COc1ccc2c(c1)CCc1c-2n[nH]c1C(=O)NCCC(C)C	2	5	2	7	8	0
Cc1c(NC(=O)COC(=O)COc2ccc(Nc3ccccc3)cc2)c(=O)n(-c2ccccc2)n1C	5	-2	0	4	25*	-2
COc1ccc(C2c3ccc(O)cc3Oc3ncn(Cc4ccccc4)c(=N)c32)cc1OC (stereo unspecified)	-60	32*	2	46*	-4	32*
Cn1nc(C(=O)OCC(=O)Nc2ccc(C(N)=O)cc2)c2ccccc2c1=O	-12	1	-1	6	4	2
C[C@H](NC(=O)c1ccc(Cl)cc1)C(=O)OCn1nnc2ccccc2c1=O	11	1	2	2	2	12
C=C[C@]1(C)C=C2CCC3[C@](C)(CCC[C@@]3(C)C(=O)O)C2CC1 (stereo partly specified)	-3	68*	-2	43*	9	11
O=c1c(Sc2ccccc2)c(C(F)(F)F)[nH]n1-c1ccccc1	3	29*	-4	4	7	-1
O=C1CC(c2ccccc2)=NN1c1nc(-c2ccccc2)cs1	-1	8	0	66*	28*	18
O=C(NNc1c2ccccc2nc2ccccc12)c1ccccc1O	-1	14	-1	22	32*	14
O=C(O)CNC(=O)C12CC3CC(CC(Cl)(C3)C1)C2	-14	33*	1	0	2	7
NC1=NC(=O)C(=Cc2ccccc2)S1	-9	0	4	-6	.	13
Cc1cccc(C2=NN(c3ccc(Br)cc3)[C@@H](C(=O)N3CCOC3=O)[C@@H]2c2ccc(F)cc2)c1	-6	-7	-1	-2	30*	6
COc1cc(/C=C2\CCCc3c2nc2ccccc2c3C(=O)O)cc(Br)c1O	-5	2	-3	6	12	12
N#Cc1ccc(NC(=O)COC(=O)CCNS(=O)(=O)c2ccccc2)cc1	-2	5	-2	1	29*	2
Oc1ccc(C2Nc3cccc4cccc(c34)N2)c(O)c1	12	17	1	-5	2	36*
SMILES	eLon inh	PAFAH1B2 FP inh	Rin1-Abl PPI inh	PAFAH2 FP inh	pPAFAH inh	PAFAH1B3 FP inh
O=C1c2ccc(Cl)cc2S(=O)(=O)c2cccc(C(=O)N3CCN(c4ccc(Cl)cn4)CC3)c21	1	4	-3	0	8	2
CC(C)CN1CC(Br)C(=O)NC1=O (stereo unspecified)	-2	2	4	-1	.	-1
COC(=O)C1CCN(C(=O)[C@H](C)NC(=O)C2CC(=O)N(c3ccc(F)cc3)C2)CC1 (stereo partly specified)	1	3	6	5	5	2
CCOC(=O)N1CCN(S(=O)(=O)c2ccc(C(=O)NNc3nc4cc(C)cc(C)c4s3)cc2)CC1	-16	2	2	14	28*	16
COC(=O)c1ccc(C)c(NC(=O)CCNC(=O)c2ccc([N+](=O)[O-])cc2)c1	0	3	-2	-5	29*	-3
S=C1NCCOCCOCCOCCN1	9	1	3	-5	1	-1
CC(C)c1ccc(NC(=O)CN2C(=O)NC3(CCCC3)C2=O)cc1	-9	7	1	-2	4	0
COc1ccccc1NC(=O)COC(=O)CCC1CCCC1	8	4	4	18	29*	8
O=C(O)c1ccc2oc(=O)c(S(=O)(=O)c3ccccc3)cc2c1	-3	27*	-1	17	2	4
O=[N+]([O-])c1cc(S(=O)(=O)N2CCCCCC2)ccc1F	2	29*	-1	17	1	-18
Cc1cc(O)c(C(=O)/C=C/c2ccc(C(C)C)cc2)c(=O)o1	-12	28*	4	1	.	2
Cc1ccc(NCC(=O)N=Nc2c(O)[nH]c3ccc([N+](=O)[O-])cc23)cc1	.	.	.	.	25*	.
CCCCSc1nnc(-c2ccccc2N)c(=O)[nH]1	-6	11	-2	0	6	10
O=C(NCCCN1CCOCC1)c1ccc(Sc2cccc(Cl)c2)c([N+](=O)[O-])c1	-10	-1	-3	2	32*	2
C=C1C(=O)[C@]23C[C@H]1CCC2[C@]1(C)CCC[C@@](C)(C(=O)O)C1C[C@@H]3O (stereo partly specified)	-5	.	-1	.	.	.
CC(=O)Nc1sc(N)nc1-c1ccccc1	-9	-4	2	0	2	-7
Cc1ccc(S(=O)(=O)Nc2ccc3c(c2)C(=O)N([C@H](C)CO)C[C@H](C)[C@@H](CN(C)C(=O)Nc2ccc(C(F)(F)F)cc2)O3)cc1	10	8	1	7	25*	4

Screens: PubChem, The Scripps Research Institute Molecular Screening Center
